From PubChem BioAssay AID1508600 (Functional Genomics Laboratory (NCATS/FGL), 2020)
Screen size: about 53,000 sequences; about 3,700 (7%) were called active.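 Rule for the calls: active = gene knockdowns whose robust z-score for IL-1 alpha signal is at least 2 or at most -2, so actives lie on both sides; inactive = the rest.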 The sample as a whole holds a higher share of actives than the screen did.

Assay: Components of the Cytosolic LPS Sensing Pathway: Gene Identification via Genome-wide siRNA Screen;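 note: robust z of the log signal after scaling to non-targeting control siRNA wells of the plate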
Conditions: RAW264.7 macrophages, IL-1a HTRF, actives lie on both sides, screened at 100 nM (by protocol), cells primed 5 h with Pam3CSK4 first
Outline: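 Cells (RAW264.7, 1×10^4 per well) were transfected with siRNA at 100 nM and cultured 48h at 37 degrees C. Pam3CSK4 was added for 5 hours; LipidA transfection followed for 24 hour. IL-1a was then measured by HTRF.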

z-score, active:
GCAGUAGUCUUGGAAUUAATT against Bhlhe41 2.15
GGAGAUUGUUGACCUGGUCTT against Tuba3b 2.03
GGAACAGAGAUAUGAAACATT against Olfr738 -2.4
GCUGCUCAGUUUCUUCCAATT against H4c9 2.08
GGUAUGUCUGCAUAAAUGUTT against Cyp2c38 2.74
GGAGUCUCCCAAAUGAAGATT against Son -2.84
GUGAGUAGGUAGGAAGCAUTT against Cd200r2 -2.56

z-score, inactive:
GGUCUUCAGCCCAAGAAAUTT against Dsg2 0.127
CCAUUGCAGCAUACUGUCCTT against Serpina1b -0.402
GGGUUUCACAGGCAAACAGTT against Suclg1 -0.904
CCUACAGUGACCUUUCCCGTT against Apcs -1.22
GUUACAGUAUUCUAUGGGATT against Olfr1080 0.508
GGAGUUUUCUCGAAACUUCTT against Fate1 0.993
UGAGGAGAGUUUCCGAGUGTT against H2-Q6 -0.0985
GGAAUAAAGAAUGGUAUACTT against Zfp280d -0.0544
GGAGAUAAAAAUCCAAGCATT against Stx19 0.274
CCAAAGUUCCCUUAGCCAUTT against Cntrob 0.12
GGUCAUUCACGUCUGCGUUTT against Kcnj8 -0.292
GCGGGAACCAUUUUUGUGATT against Cdh11 -1.18
GGACAUCUUUUCAAACGUGTT against Acap1 -1.09
GGCACAUGGAAUCUUUGAGTT against Edc3 -1.65
CCGGAGUUGAAACCUAAAATT against Hmgn5 0.524
GGACUUUCGAGACAAGCUGTT against Barhl1 -1.21
GGGUAGUUAUACAAACUAATT against Snapc5 1.53
GCACCUGAGAAGCUCAUUGTT against Chil5 -1.96
GGAAAAUGGAGAACUAAAGTT against Uxs1 1.88
GGAGUUGAUAAUAUGGUGGTT against Uck1 0.712
GGUUAGUAGUCUUCUUAUCTT against Olfr1173 0.291
GGAAAAAGGAGGGUUUAGCTT against Tm4sf5 0.418
GAAAAAAAUCCGUUCCCUCTT against Mrpl33 0.257
